Assay outcomes deposited in PubChem by National Center for Advancing Translational Sciences (NCATS).
Shown are actives, neighbours in structure and some others; about 12% of the full set was active somewhere.
PLK1 PBD inh – PLK1 (human) polo-box domain binding inhibition; Plk1 PBD binding of FITC phosphopeptide, fluorescence polarization; 2.8% of 360,000 active; P53350; Potency, µM, for inactives: max response, negative = inhibition, usual class: inhibitors; note: series mostly up to about 57 µM; % is set by controls: 0 for no effect and ±100 for the full control effect; nearly all actives have a fitted effect of over 65% in size
JMJD2A Tudor – inhibitors of human JMJD2A Tudor domain; Potency, µM (top dose mostly 114 µM), without a hit: at the highest dose activity change, negative = inhibition, most hits filed as inhibitors; AlphaScreen JMJD2A-Tudor / H3K4me3 peptide binding; 4.4% of 390,000 active; O75164; note: % is set by controls: 0 for no effect and ±100 for the full control effect; nearly all actives have a fitted effect of over 50% in size
HP1b chromo inh – inhibitors of HP1-beta chromodomain binding to methylated histone tails. AlphaScreen HP1-beta / biotin-H3K9me3 peptide binding. 0.56% of 390,000 active. Potency, µM (top dose mostly 114 µM), for the others: top-dose activity change, negative = inhibition, actives largely listed as inhibitors; note: nearly all actives have a fitted effect of over 70% in size
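Compound inhibition of the preformed complex between 50 nM HP1-beta and 50 nM biotinylated H3K9me3 peptide was read by AlphaScreen. Buffer was PBS pH 7.4 with 0.01% Tween-20. Incubations ran 30 min at room temperature, with 10 ug/mL donor/acceptor beads.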
BAZ2B block – blocks human BAZ2B; AlphaScreen BAZ2B-H3K14Ac peptide displacement; Potency, µM (highest dose often 114 µM), without a hit: top-dose activity change, negative = inhibition, actives largely listed as inhibitors; 4.4% of 360,000 active; note: % is set by controls: 0 for no effect and ±100 for the full control effect; nearly all actives have a fitted effect of over 60% in size
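Complex of BAZ2B and biotin-H3K14Ac (50 nM apiece) forms over 30 min at RT, then faces library compounds up to 110 uM for another 30 min; AlphaScreen beads added, 20 min dark incubation, luminescence read.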
Sfp inh – blocks B. subtilis Sfp PPTase activity; Q9F4F7; Biochemical Sfp PPTase activity, qHTS; Potency, µM, without a hit: largest response in the series, negative = inhibition, actives largely listed as inhibitors; 3.5% of 310,000 active; AID 1490;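 note: the enzyme is Sfp with the accession as filed and its product quenches rhodamine fluorescence; 0% = enzyme reaction without inhibitor and -100% = no enzyme wells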
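Reaction rates are the 30-min fluorescence difference (ex 525, em 598 nm) in wells containing 15 nM Sfp, 5 uM rhodamine-CoA and 12.5 uM BHQ-2-YbbR at pH 7.6 with 10 mM MgCl2.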
G9a block – blocks human histone lysine methyltransferase G9a | G9a H3K9 monomethylation, AlphaScreen, 2 h | Potency, µM (series often up to 102 µM), for the others: top-dose activity, negative = inhibition, actives largely listed as inhibitors | 8.8% of 350,000 active; note: % is set by controls: 0 for no effect and ±100 for the full control effect; nearly all actives have a fitted effect of over 75% in size
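Methyltransferase reactions run at room temperature for 2 h (20 nM enzyme, 500 nM biotin-H3K9 peptide, 20 uM SAM) after a 15 min compound preincubation; product detected by AlphaScreen beads and anti-H3K9me1 antibody.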
Active calls of the source: *; ? = inconclusive; · = no result shown; ! = a repeat was not active; [ ] = dose if it differs, or a comment. Calls come from the whole dose curve; as a rule, active = well fitted curve in the direction sought with a large enough effect; inconclusive = small, poorly fitted or top-dose-only effect, or another doubt; inactive = no such curve, though single readings can be large; an effect the other way counts as inactive or inconclusive. Potency is the fitted concentration of half-maximal effect.

SMILES	PLK1 PBD inh	JMJD2A Tudor	HP1b chromo inh	BAZ2B block	Sfp inh	G9a block
N=C1CCC(=N)c2c1c(O)c1ccccc1c2O	?	14.1µM*	20µM*	14.1µM*	?	·
O=C(Cc1ccc(F)cc1)N/N=C/c1ccc(-c2ccc(Cl)c(C(=O)O)c2)o1	-8.2%	-26.1%	64.7%	-14.2%	28.2µM*	?
CCc1ccc(CNC(=O)C2CCCN(c3nnc(C)c4c(C)n(-c5ccccc5)nc34)C2)cc1 (stereo not drawn)	8.6%	?	43.2%	79.4µM*	56.2µM*	?
O=C(CCCCCN1CCN(c2ccccc2-c2ccccc2)CC1)NC1CCCc2ccccc21 (stereo not drawn)	·	·	·	·	·	12.6µM*
CCCn1c(=O)sc2cc(NC(=O)c3ccccc3OCC)ccc21	·	0.0%	23.2%	3.4%	·	4.4%[59 µM]
CCCCc1nc2sc3c(=O)[nH]cnc3c2c2c1CCCC2	-3.7%	-5.6%	21.1%	2.8%	7.8%	·
COc1ccc(C(N)=S)c(OC)c1	?	-11.8%	-11.6%	-3.5%	44.7µM*	8.91µM*
CCCn1c(SCC(=O)c2ccc3c(c2)OCCO3)n[nH]c1=O	-15.9%	-6.8%[57.1 µM]	45.0%	·	-18.9%	11.0%
CCCCCCCCN=C1NC(=O)CS1	?	-10.1%	-6.3%	6.2%	-17.4%	22.4µM*
Cc1cc(Cl)ccc1-n1c(CCC(=O)O)ccc1-c1cccs1	·	?	-14.0%	44.7µM*	·	?
N#C/C(=N\Nc1ccccc1)C(=N)N1CCCCC1	-4.2%	-23.2%	-8.0%	?	4.6%	-7.1%
COc1ccccc1-c1nnc(C2CCN(C(=O)c3cccc(Cl)c3)CC2)o1	·	-5.0%	54.6%	-0.5%	·	0.1%[59 µM]
COc1ccc(C2NC(=O)CS2)cc1 (stereo not drawn)	-8.3%	-6.2%	29.6%	-1.6%	-9.2%	-12.0%[59 µM]
O=C1CCCN1CCC1CCN(C2CC(=O)N(c3ccc(F)cc3)C2=O)CC1 (stereo not drawn)	-9.0%	-14.7%	43.8%	2.3%	-14.4%	14.1µM*
Cc1ccc(Nc2nc(C)cs2)cc1	?	?	?	-22.9%	22.4µM*	35.5µM*
Cc1ccc(NS(=O)(=O)c2cc(C(=O)NCCCN(C)C)ccc2Cl)cc1Cl	-4.4%	-6.8%	33.5%	6.0%	·	79.4µM*
CCN(CC)S(=O)(=O)c1ccc2c(c1)N(CC(=O)NCCCN1CCN(c3cc(Cl)ccc3C)CC1)C(=O)CO2	·	?	3.8%	-36.1%	·	-33.7%[59 µM]
CN1CCCCC1CCN1c2ccccc2Sc2ccc(S(C)=O)cc21 (stereo not drawn)	-11.6%	-20.1%	14.5%	-21.0%	-13.1%	5.62µM*!
Nc1nc(N)nc(Cc2ccccc2O)n1	-4.9%	-18.3%	23.0%	12.7%	·	5.2%[0.501 µM]
Cc1cc2c(cc1C)N(C(=O)CSC1=NCCS1)C(C)(C)c1ssc(=S)c1-2	-4.9%	6.31µM*	?	8.91µM*	6.8%	5.01µM*
Cc1ccc(CNc2ccc(O)cc2)cc1	?	50.1µM*	-73.1%	31.6µM*	?	?
O=C(NCCCN1CCN(c2ccccc2)CC1)c1ccc2nc(Cc3ccccc3)oc2c1	·	?	-0.9%[57 µM]	?	·	-40.8%[59 µM]
COc1ccc(C(C(=O)NC(C)C)N(C(=O)CCC(=O)Nc2nccs2)c2ccccc2F)cc1 (stereo not drawn)	13.4µM*	?	?	-7.7%	11.3%	-2.3%
COC(=O)C(CC(=O)c1ccc(C)cc1)n1cccn1 (stereo not drawn)	-8.8%	-7.8%	32.7%	9.4%	22.1%	15.2%
CC1Cc2cc(S(=O)(=O)NCc3ccccc3)ccc2N1C(=O)C1CC1 (stereo not drawn)	-1.7%	-4.8%	28.3%	-0.5%	16.8%	12.1%[59 µM]
